From PubChem
An excerpt weighted towards active compounds, which were near 4.6% of everything screened.
V-ATPase pH = regulators of yeast V-ATPase proton pumping, primary screen, pHLuorin cytosolic pH fluorescence; S. cerevisiae; response, % at 10 µM; 350,000 tested, 0.37% active; in the data active = response mostly above about 7.3%, no sharp cut-off; inactive = mostly below about 5.4%; note: actives read high
PfHsp90 set2 = growth inhibition of PfHsp90-expressing yeast, primary screen, antimalarial PfHsp90 inhibitor project, S. cerevisiae, BacTiter-Glo luminescence, single point, set 2. AID 504621, 2011. 310,000 tested, 0.32% active. inhibition, % at 9.4 µM. BacTiter-Glo ATP, 48 h; yeast lacking PDR1 and PDR3 efflux regulators;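 active = every replicate shows inhibition above about 80%, whatever the replicate mean, limit read from the data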
tim10-1 inh = growth inhibitors of tim10-1 mutant yeast, primary screen, luminescence, uHTS; inhibition, % at 20 µM; AID 463190, 2010; S. cerevisiae tim10-1 ts strain growth, BacTiter-Glo, 24 h; 330,000 tested, 2.2% active;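 active = inhibition of at least 40%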;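 note: mutant grown at 25 °C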
tim23-1 inh = growth inhibitors of tim23-1 mutant yeast, primary screen, luminescence, uHTS | S. cerevisiae tim23-1 growth, BacTiter-Glo luminescence, 24 h | inhibition, % at 20 µM | 330,000 tested, 1.3% active;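 active = growth inhibition of the mutant yeast at or above 50%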;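 note: temperature-sensitive mutant grown at 25 °C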
TIM10 inh = growth inhibitors of isogenic TIM10 control yeast, primary screen, counter-screen for tim10-1 yeast inhibitor project, luminescence, uHTS | S. cerevisiae TIM10 strain growth, BacTiter-Glo luminescence, 24 h | inhibition, % at 10 µM | 330,000 tested, 1.4% active;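 active = inhibition of 40% or more at the single tested concentration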;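 note: wild-type TIM10 isogenic control strain grown at permissive 25 °C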
SKKanGAS inh = S. pyogenes SKKanGAS growth inhibitors in kanamycin, primary screen, streptokinase expression inhibitor project, SKKanGAS strain, BacTiter-Glo luminescence. 6 h. inhibition, % at 7.5 µM. AID 1662, 2009. 300,000 tested, 1.3% active;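 active = mean replicate score, as percent of positive control median, at least 50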;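 note: strain carries kanamycin resistance gene driven by streptokinase promoter and grows in 40 µg/ml kanamycin; loss of luminescence reflects streptokinase promoter inhibition or plain growth inhibition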
tim10-1 conf = growth inhibitors of tim10-1 mutant yeast, confirmation, single concentration, luminescence, S. cerevisiae; shares compounds with tim10-1 inh; S. cerevisiae tim10-1 ts strain growth, BacTiter-Glo, 24 h; inhibition, % at 20 µM; 7,400 tested, 56% active; AID 463213, 2010;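 active = inhibition of yeast growth at or above a set limit in either of two repeat tests at 20 µM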;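 note: tim10-1 mutant grown at permissive 25 °C to find synthetic lethal compounds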
tim10 confirm = growth inhibitors of wild-type TIM10 yeast, confirmation, counter-screen for tim10-1 synthetic lethality project, single concentration, luminescence, S. cerevisiae | shares compounds with TIM10 inh | S. cerevisiae tim10 strain growth, BacTiter-Glo luminescence, 24 h | inhibition, % at 10 µM | 4,600 tested, 63% active;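 active = inhibition of yeast growth at or above a set limit in either of two replicates at 10 µM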; note: this counterscreen used the strain with wild-type TIM10
tim23-1 conf = tim23-1 mutant yeast growth inhibitors, confirmation, luminescence, single concentration; AID 463218, 2010; inhibition, % at 20 µM; shares compounds with tim23-1 inh; 4,400 tested, 83% active; S. cerevisiae tim23-1 growth, BacTiter-Glo luminescence, 24 h;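 active = inhibition above about 39% in either of two replicate wells at 20 µM, limit read from the data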;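 note: temperature-sensitive tim23-1 mutant grown at 25 °C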
A number is an active result; – = inactive; · = no result given.

SMILES	V-ATPase pH	PfHsp90 set2	tim10-1 inh	tim23-1 inh	TIM10 inh	SKKanGAS inh	tim10-1 conf	tim23-1 conf	others
Cc1onc(-c2ccccc2)c1C(=O)N/N=C/c1cc(Br)c(Br)o1	–	–	–	–	–	–	·	·
COc1ccccc1NC(=O)c1cc(S(=O)(=O)N2CCCCCC2)ccc1F	–	–	–	–	–	–	·	·
Cc1[nH]c(=O)c(C(=O)/C=C/c2ccccc2F)c2c1CCCC2	–	–	47	–	44	–	52	·	tim10 confirm=38
O=c1cc(-c2ccc(C3CCCCC3)cc2)[nH][nH]1	–	94.0	58.9	74.0	–	–	32.5	–
Cc1ccccc1C(=O)c1cccn1CC(=O)N1CCCCC1	–	–	–	–	–	–	·	·
O=C1C2C3C=CC(C4CC34)C2C(=O)N1/N=C/c1ccc([N+](=O)[O-])o1 (stereo not drawn)	–	–	67.1	75.8	45.1	–	54.9	74.0	tim10 confirm=46.5
CC(CCCN(C)C)C(Cc1ccccc1)c1ccccc1 (stereo not drawn)	–	·	–	–	–	–	·	·
CCOC(=O)C1=NN(C(=O)COc2ccccc2)C(O)(c2ccc(Cl)cc2)C1 (stereo not drawn)	–	–	–	–	–	–	·	·
O=C(NCc1ccccc1)C1=C[C@@H](c2coc3ccccc3c2=O)C[C@@H](OCCCCO)O1	–	·	–	–	–	–	·	·
Cc1ccc(S(=O)(=O)N2CCCC2C(=O)Nc2nc3ccccc3s2)cc1 (stereo not drawn)	–	–	–	–	–	–	·	·
CCC(=O)Nc1cc(-c2nn(C)c(=O)c3ccccc23)ccc1OC	–	–	–	–	–	–	·	·
N/C(=N\OC(=O)CCc1ccccc1)c1cccc(Br)c1	–	–	70.0	81.1	62.9	–	64.5	76.5	tim10 confirm=59.7
Cn1c(=O)c2c(ncn2CC(=O)OCC(=O)NCc2ccccc2Cl)n(C)c1=O	–	–	–	–	–	–	·	·
CCCn1cc(S(=O)(=O)c2ccccc2)c(=O)c2cc(F)c(N3CCN(C)CC3)cc21	–	–	–	–	–	–	·	·
NNC(=O)COc1ccc(-c2nccc(-c3ccc(F)cc3)n2)cc1	–	–	49	55	–	–	–	41
COc1ccc(C(=O)O/N=C(\N)c2ccccc2)c(OC)c1	–	–	76	60	70	·	72	87	tim10 confirm=67
COc1ccccc1C1CCN(c2ccc(CO)cc2[N+](=O)[O-])CC1	–	–	63.7	64.0	42.1	–	60.9	73.4	tim10 confirm=36.5
Nc1ncnc2c1C1(CCCCC1)Cc1ccccc1-2	–	–	42	50	–	–	–	–
CCN(CC)c1nc(C(N)=O)cc(-c2ccccc2)n1	–	–	63.1	66.9	48.4	–	61.1	73.8	tim10 confirm=–
COc1ccc(Cl)cc1C(=O)Nc1ccc(NC(C)=O)cc1	–	–	–	–	–	–	·	·
COc1ccccc1N/C(=N/S(=O)(=O)c1ccc(C)cc1)c1ccccc1	–	–	–	–	–	–	·	·
C=CCNC(=O)/C(C#N)=C/c1ccc(C(=O)O)cc1	–	–	–	–	–	–	·	·
CC(C)(C)NC(=O)NC(=O)COC(=O)c1cccc(NS(=O)(=O)c2ccc(F)c(F)c2)c1	–	–	–	–	–	–	·	·
